# An excerpt weighted towards active compounds, which were near 3.5% of everything screened.
# Pf apPOL inh – Pf-apPOL DNA polymerase inhibition. Recombinant Pf-apPOL, molecular beacon fluorescence, 1.5 h. inhibition, % at 10 µM. 0.25% of 210,000 active
# mHTT CaM bind – disrupts binding of mutant huntingtin to calmodulin | 3.6% of 190,000 active | AlphaScreen His-mHTT/GST-CaM binding, luminescence | inhibition, % at 15 µM | P42858;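 also: 0% = both proteins with DMSO and 100% = one protein alone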
# The depositor's hits bear a star; i = inactive; x = no result given. Rule as the data show it: active = inhibition above about 50%; inactive = the rest.
SMILES,Pf apPOL inh,mHTT CaM bind
CC12CCC3C(CCC4CCCCC43C)C1CCC2N (centres undefined),-1,100*
CCOc1cc(/C=C2\C(=O)ON=C2C)cc(Cl)c1OCc1ccccc1F,-1,96*
CCCCN1C(=O)C(C)(C(=O)Nc2ccc(C)cc2F)Oc2cccnc21 (centres undefined),-6,-28
O=c1cc(-c2ccccc2Cl)oc2c(NS(=O)(=O)c3cc(Cl)cc(Cl)c3O)ccc(O)c12,36,97*
Cc1c(C)c(C)c(CSc2nnc(C(C#N)=Cc3cccs3)n2C)c(C)c1C,-2,x
NC(=O)c1c(NC(=O)C2CCCN(C(=O)c3ccco3)C2)sc2c1CCCC2 (centres undefined),-7,73*
CCN1c2ccc(C)cc2C(=O)NC12CCN(C(=O)c1ccc3c(c1)OCO3)CC2,1,-1
O=[N+]([O-])c1cccc(N=Cc2cccc([N+](=O)[O-])c2O)c1,0,5
COCOCCn1cc(CN2CCS(=O)(=O)N(Cc3ccc(-c4cccc(CO)c4)cc3)C(C(C)C)C2=O)nn1 (centres undefined),-11,23
COc1cccc(C2NC(=O)N(C)C3=C2C(=O)N(Cc2ccccc2)C3)c1 (centres undefined),-6,15
Oc1cccc(CNc2ccc3[nH]ncc3c2)c1,-5,77*
CC(C)CCN1C(=O)CNC1=S,5,-9
O=C(COc1ccc(F)cc1)N1CCC(n2nc(-c3ccsc3)ccc2=O)CC1,-4,92*
COc1ccc(-c2c3c(=O)n(C)c(=O)n(C)c3cn2Cc2ccc(Cl)cc2)cc1,10,76*
Cc1[nH]c2ccc(Br)cc2c(=O)c1CN1CCOCC1,-1,-1
COc1cc(Sc2ccc(Cl)cc2)ccc1[N+](=O)[O-],-6,x
CC(O)(CNC(=O)C(=O)NCc1cccs1)c1cccs1 (centres undefined),-2,-12
CC(C)=CCOc1ccc2c(c1)OC(=Cc1ccco1)C2=O,4,-6
CCOC(=O)/C=C/c1cc(F)ccc1S(=O)(=O)NC1CCCC1,-1,-7
Cc1ccc(NCc2ccc(Cl)nc2)c(NCc2ccc(Cl)nc2)c1,-4,54*
COc1cc(NC(=O)C(Cl)(Cl)Cl)cc(OC)c1,1,-3
Cc1cccc(CN2CCc3c(cc(C(=O)NCc4ccco4)n3C)C2)c1,-4,57*
CN1CC(=Cc2ccco2)C(=O)C(=Cc2ccco2)C1,71*,x
COc1ccc2cc(-c3nc4ccccc4[nH]3)c(=Nc3ccc(C(N)=O)cc3)oc2c1,-3,8
CC1(C(=O)NCc2ccc(F)cc2)CCCN(S(=O)(=O)c2ccccc2Cl)C1 (centres undefined),2,1
SMILES,Pf apPOL inh,mHTT CaM bind
COc1cc(/C=C2\C(=O)NN(c3ccc(Cl)c(Cl)c3)C2=O)cc([N+](=O)[O-])c1O,-6,49
CCOc1ccc(CCNC(=O)CCSCc2ccccc2F)cc1OCC,-7,15
O=C(NCCCN1CCc2ccccc2C1)C1CCCN(c2ccncc2)C1 (centres undefined),-10,9
CC1(C)CC(=O)C2=C(C1)Nc1ccccc1N(C(=O)C(F)(F)F)C2c1cccnc1 (centres undefined),63*,4
COc1cccc(/C=C2/SC(N3CCN(C)CC3)=NC2=O)c1OC,-4,-1
CCSc1nnc(-c2nn(C)c3c2CN(C(=O)CCc2ccc(OC)cc2)CC3)n1C,-2,6
NC(=O)c1cc2nc(-c3ccco3)cc(C(F)(F)Cl)n2n1,-5,5
COc1cc(-c2nc(N3CCCC(C)C3)c3ccccc3n2)cc(OC)c1OC (centres undefined),-2,-5
COCCn1cc2c3c(cccc31)CN(C(=O)c1ccc(Br)o1)CC2,-7,76*
CCCCC[C@H]1CN(CCCC)C(=O)[C@@H]1CC(=O)NCc1ccc(OC)cc1,-2,16
COc1ccccc1C(=O)N1CCC2(CC1)NC(=O)N(Cc1ccccc1Cl)C2=O,-3,5
CCCn1ccc2oc(C)c(C(=O)N3CCN(c4cccc(C)c4)CC3)c2c1=O,0,67*
CN(C(=O)c1ccc(Cl)cc1[N+](=O)[O-])c1ccccc1,-3,1
COc1cccc(-c2nnc3n2N=C(c2ccc(OC)c(OC)c2)CS3)c1,x,28
COc1cccc(OC)c1OCC(O)CN1CCN(c2ccccc2F)CC1 (centres undefined),-4,5
O=C1C=CC(=NOC2=C(ON=C3C=CC(=O)C=C3)C(=O)c3ccccc3C2=O)C=C1,-14,34
Cc1ccc(Cn2cc(CCC(=O)NCc3ccco3)c3ccccc32)cc1,-14,15
Cc1cccc(-n2cc(C3CCN(C(=O)C4CCCC4)CC3)cn2)c1,-3,-10
CCOc1ccc(NC(=O)N2CCC3(C2)C(=O)N(C)c2ccccc23)cc1 (centres undefined),-1,10
Cc1ccccc1-n1cc2c(c1-c1ccccc1)c(=O)n(C)c(=O)n2C,2,6
CCCCN(CCCC)S(=O)(=O)c1ccc(C(=O)Nc2nc(-c3ccccn3)cs2)cc1,-5,41
COc1cc(NC(=O)c2ccccc2F)c(OC)cc1Cl,-7,-12
CCCCCCCCN1C(=O)CCC1=O,x,-9
O=C1NC(c2ccccc2F)Nc2sc3c(c21)CCCC3 (centres undefined),-2,0
Cc1ccc2[nH]c3c(c2c1)CCCC3=O,-6,2
SMILES,Pf apPOL inh,mHTT CaM bind
Cc1ccccc1CNC(=O)c1c(C)noc1-c1ccncc1,-3,1
Cc1ccc(-n2cc(-c3ccc4c(c3)OCO4)[nH]c2=O)cc1,1,70*
C=CCn1c(N=Cc2ccc(N(C)C)cc2)nc2ccccc21,3,71*
COc1ccc(/C(N)=N/OC(=O)c2ccc(C)c(C)c2)cc1OC,-20,i
COc1ccccc1C(NC(C)=O)c1cc([N+](=O)[O-])c2cccnc2c1O (centres undefined),-6,100*
COc1ccc(-n2c(=O)c3c4c(sc3n3cnnc23)CCCC4)cc1,1,7
O=C(NCC(O)c1ccoc1)C1COc2ccccc2O1 (centres undefined),-4,2
CC(C)(C)c1cc(C(c2ccccn2)N2CCCCC2)cc(C(C)(C)C)c1O (centres undefined),-5,77*
Clc1ccc2c(c1)C1CC(c3cccnc3)=NN1C1(CCCCC1)O2 (centres undefined),-23,51*
O=C1NC(=S)N/C1=C/c1ccc(-c2ccc3c(c2)C(=O)NC3=O)o1,x,55*
COc1ccc2[nH]cc(CN3CCC(C(=O)NC4CCCc5ccccc54)CC3)c2c1 (centres undefined),0,69*
COCCNC(=O)C1CCN(Cc2cc3ccccc3n2Cc2ccccc2C)CC1,3,60*
CC(C)=CCn1c(N2CCN(C)CC2)nc2c1c(=O)[nH]c(=O)n2C,-4,-6
COc1ccc(-n2nc(C)c3sc(N4CCC(NC(=O)CC(C)C)CC4)nc32)cc1,-7,3
N#Cc1c(C(F)(F)F)cc(-c2cccs2)nc1SCC(=O)Nc1ccccc1,12,-13
O=c1c(NCCc2ccncc2)nc2ccncc2n1Cc1ccccc1,-3,-3
O=C(Nc1ccc(NC(=O)c2cccc(Br)c2)cc1)c1ccccc1,-6,-6

# Bioassay records as filed in PubChem BioAssay.
